Among the data in PubChem BioAssay (NCATS) are outcome values, retold here.

Inconclusive results are not listed. The source made the active and inactive calls. The call rests on the fitted dose curve; in most records, active means well fitted inhibition curve with a large enough effect; inconclusive means small, poorly fitted or top-dose-only effect; inactive means flat fitted curve, though single readings scatter.

For this experiment, the system named is HACAT. Nature of the experiment: qHTS assay to identify novel small-molecules to repurpose for Merkel cell carcinoma treatment (AID 1296009). Further: nearly all actives have a fitted effect of over 60% in size. As to conditions: MCC and control cell lines, CellTiter-Glo viability, 72 h; at 44.8 µM (top of the series) unless noted. In a few lines:
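Cell viability, measured as CellTiter-Glo luminescence, was normalized between DMSO and no-cell wells. The cells had been exposed to 8- or 11-point compound dilutions for 72 hr at 37 degree celsius.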
On the technique in general: qHTS replaces the single test concentration by a dilution series.
Regarding `Nc1nc2c(c(N3CC[C@@H](N)C3)n1)CCCc1ccccc1-2`, the call was inactive.
Then `O=C(Nc1cc(C(F)(F)F)cc(C(F)(F)F)c1)c1cnc(Cl)nc1C(F)(F)F`, with “inactive”; and `COC(=O)c1ccc2c(c1)nc(NC(=O)c1ccccc1)n2CCCc1ccccc1`, with “inactive”.
Then `COC1C(O)C(OC2CCC3(C)C(CCC45CCC6C7(COC(=O)C7)OC4(O)C6(C)CCC35)C2)OC(C)C1OC1OC(CO)C(OC2OC(CO)C(O)C(O)C2O)C(O)C1O` (stereo not drawn), with “inactive [at 9.27 µM]”; and `O=C(Nc1ccccc1)N1CCN(c2nc(-c3ccccc3)ns2)CC1`, with “inactive”; and `CC(=O)OC1CC(O)(C(C)C)C2C(OC(=O)c3ccc(O)cc3)C=C(C)C(=O)CC12C` (stereo not drawn), with “inactive [at 17.4 µM]”.
Then `O=S(=O)(c1ccc(Cl)cc1)N1CCN(c2ccnc3cc(Cl)ccc23)CC1`, with “inactive”.
Take `C/C=C\NC(=O)C1NC(=O)C(CC(N)=O)NC(=O)C(NC(=O)C(=O)C(C)CC)Cc2ccc(O)c(c2)-c2cccc3c2NC(=O)C3(O)C1O` (stereo not drawn): the outcome is “inactive [at 17.4 µM]”.
